Holding throughout (experiment): NCI-60 one-dose screen, 48 h (100 = growth as untreated, 0 = no growth, -100 = all killed)
One assay has as its system SR leukemia. As to conditions: 10 µM unless noted.
The next assay deals with RPMI-8226 leukemia. As to conditions: 10 µM unless noted.
The next assay deals with OVCAR-8 ovarian. Particulars: 10 µM unless noted.
The test system of a further assay is OVCAR-5 ovarian. As to conditions: 10 µM unless noted.
For the next assay, the system named is OVCAR-4 ovarian. Particulars: 10 µM unless noted.
In the next assay the test system is SK-OV-3 ovarian. Particulars: 10 µM unless noted.
Another assay relates to IGROV1 ovarian. Particulars: 10 µM unless noted.
The test system of another assay is OVCAR-3 ovarian. As to conditions: 10 µM unless noted.
In another assay the test system is HS 578T breast. Particulars: 10 µM.
The test system of the next assay is NCI/ADR-RES ovarian. Particulars: 10 µM unless noted.

This is an account of results in PubChem BioAssay (NCI).

The panel holds about 83,000 compounds, 20% with a hit somewhere; the sample as a whole holds those more often.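 Cell lines were cultured in 96-well plates, exposed to a single compound concentration, and assessed for percent growth 48 hours later.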 Unmarked numbers belong to inactive results. Calls of active or inactive are those of the source. The calls were made as follows: active = growth percent below 10; inactive = the rest.

With `Cc1cc(C2(c3ccc(O)c(C)c3)OS(=O)(=O)c3ccccc32)ccc1O`, the growth in the assay with SR leukemia is 97.2%; in the assay with RPMI-8226 leukemia it was 99.3%; with OVCAR-8 ovarian, 107%; in the assay on OVCAR-5 ovarian, 110%; in the assay on OVCAR-4 ovarian, 107%; in the assay on SK-OV-3 ovarian it was 111%. Moreover, the growth in the assay on IGROV1 ovarian is 105%; with OVCAR-3 ovarian, 119%; in the assay with HS 578T breast, 101%; with NCI/ADR-RES ovarian, 109%.
Turning to `COC(=O)[C@]12CC[C@@H](C)[C@H](C)[C@@H]1C1=CC[C@@H]3[C@@]4(C)C(C=O)=C[C@@](C)(COS(C)(=O)=O)C4=CC[C@@]3(C)[C@]1(C)CC2`, the growth is -15.6% (active) in the assay on SR leukemia; -4.75% (active) in the assay on RPMI-8226 leukemia; -12% (active) with OVCAR-8 ovarian; -35.9% (active) with OVCAR-5 ovarian; -61.1% (active) in the assay on OVCAR-4 ovarian; 17.1% with SK-OV-3 ovarian. For the same compound, the growth with IGROV1 ovarian is -24.1% (active); in the assay on OVCAR-3 ovarian, -85.7% (active); in the assay with HS 578T breast, -24.1% (active); in the assay on NCI/ADR-RES ovarian, -25.4% (active).
Turning to `CC(=O)Oc1ccccc1C(=O)N=C1[Se]CCN1C(=O)c1ccccc1OC(C)=O`, the growth in the assay with SR leukemia is 24%; in the assay with RPMI-8226 leukemia, 12.1%; with OVCAR-8 ovarian it was -12.1% (active); in the assay with OVCAR-5 ovarian it was -12.4% (active); with OVCAR-4 ovarian it was -2.68% (active); in the assay on SK-OV-3 ovarian, -30.6% (active). For the same compound, the growth in the assay with IGROV1 ovarian was -15.1% (active); in the assay on OVCAR-3 ovarian, -74.2% (active); in the assay on HS 578T breast, -14.9% (active); in the assay on NCI/ADR-RES ovarian, -6.15% (active).
As for `O=C1/C(=C\c2cccc(OCCCCCOc3ccc(Cl)cc3)c2)N=C2SCCCN12`, the growth with SR leukemia was 92.1%; in the assay with RPMI-8226 leukemia it was 40.9%; in the assay on OVCAR-8 ovarian, 53%; in the assay on OVCAR-5 ovarian it was 85.3%; with OVCAR-4 ovarian, 31.3%; in the assay with SK-OV-3 ovarian it was 93.8%. In addition, the growth in the assay with IGROV1 ovarian was 86.9%; in the assay on OVCAR-3 ovarian, 59.3%; with HS 578T breast, 87%; in the assay on NCI/ADR-RES ovarian, 45.4%.
Regarding `O=C(Cc1ccccc1)Nc1nnc(NC2CCN(c3nnc(NC(=O)Cc4ccccc4)s3)CC2)s1`, the growth was 84.9% in the assay on SR leukemia; 58.9% with RPMI-8226 leukemia; 95.2% in the assay on OVCAR-8 ovarian; 94.3% with OVCAR-5 ovarian; 98.8% with OVCAR-4 ovarian; 84% in the assay on SK-OV-3 ovarian. The growth with IGROV1 ovarian was 84.8%; with OVCAR-3 ovarian, 94.4%; with HS 578T breast, 78.6%; in the assay with NCI/ADR-RES ovarian, 98.4%.
Regarding `CC(C)C1CCC(C)C(C2(C#N)C(N)=NC(N)=C2C#N)C1=O` (stereo not given), the growth is 102% in the assay on SR leukemia; 89% in the assay with RPMI-8226 leukemia; 106% with OVCAR-8 ovarian; 103% with OVCAR-5 ovarian; 90.8% with OVCAR-4 ovarian; 107% with SK-OV-3 ovarian. Besides, the growth in the assay with IGROV1 ovarian is 94.4%; in the assay on OVCAR-3 ovarian, 98%; in the assay with HS 578T breast, 101%; in the assay with NCI/ADR-RES ovarian, 97.1%.
On to `COC(=O)[C@]12CC[C@@H](C)[C@H](C)[C@@H]1C1=CC[C@@H]3[C@@]4(C)C(c5cnco5)=C[C@@](C)(CO)C4=CC[C@@]3(C)[C@]1(C)CC2`, for which the growth in the assay on SR leukemia was 21.1%; with RPMI-8226 leukemia, 26.1%; with OVCAR-8 ovarian, 60.8%; in the assay with OVCAR-5 ovarian, 78.8%; in the assay on OVCAR-4 ovarian it was 40.6%; with SK-OV-3 ovarian, 67.2%. Moreover, the growth is 77.6% with IGROV1 ovarian, 50.1% in the assay on OVCAR-3 ovarian, 72.8% with HS 578T breast and 53.9% in the assay with NCI/ADR-RES ovarian.
On to `CCc1nc2cc(/C=C/C(=O)NO)c(F)cc2c(=O)n1CCc1ccccc1`, for which the growth is 8.11% (active) in the assay on SR leukemia; 12% with RPMI-8226 leukemia; 6.53% (active) in the assay on OVCAR-8 ovarian; 25.4% with OVCAR-5 ovarian; 11% in the assay on OVCAR-4 ovarian; -4.18% (active) in the assay on SK-OV-3 ovarian. The growth in the assay on IGROV1 ovarian is 26.1%; in the assay with OVCAR-3 ovarian, 5.14% (active); with HS 578T breast, 54%; with NCI/ADR-RES ovarian, -11.3% (active).
On to `O=c1nc2c(-c3nc4ccccc4s3)n[nH]n2c2sc3c(c12)CCCC3`, for which the growth with SR leukemia is 90.6%; in the assay on RPMI-8226 leukemia it was 94.3%; in the assay on OVCAR-8 ovarian it was 94%; with OVCAR-5 ovarian, 120%; in the assay with OVCAR-4 ovarian, 115%; in the assay with SK-OV-3 ovarian, 92.3%. The growth in the assay with IGROV1 ovarian is 101%; in the assay with OVCAR-3 ovarian, 95%; in the assay on HS 578T breast, 94.3%; in the assay on NCI/ADR-RES ovarian it was 96.9%.
With `CCc1nc2ccc(Cc3ccc(C(=O)NO)cc3)cc2c(=O)n1CCc1ccccc1`, the growth is 2.05% (active) in the assay on SR leukemia; 6.11% (active) with RPMI-8226 leukemia; -31% (active) in the assay on OVCAR-8 ovarian; 1.71% (active) with OVCAR-5 ovarian; -7.64% (active) in the assay on OVCAR-4 ovarian; -26.9% (active) in the assay on SK-OV-3 ovarian. Also, the growth was -56.7% (active) with IGROV1 ovarian, -37.1% (active) in the assay with OVCAR-3 ovarian, 14.9% in the assay on HS 578T breast and -17.3% (active) in the assay on NCI/ADR-RES ovarian.
Take `Brc1ccc([I+]c2ccc(Br)cc2)cc1`: the growth in the assay with SR leukemia is 3.44% (active); in the assay on RPMI-8226 leukemia it was 7.72% (active); with OVCAR-8 ovarian it was 11.6%; in the assay with OVCAR-5 ovarian it was 61%; with OVCAR-4 ovarian it was 22.3%; with SK-OV-3 ovarian, 43.6%. Further, the growth is 26.2% in the assay on IGROV1 ovarian, 61.6% with OVCAR-3 ovarian, 69.7% in the assay on HS 578T breast and 98.9% with NCI/ADR-RES ovarian.
In the case of `CCN1CCN(c2cc(C)nc(N(CCCNc3ccnc4cc(Cl)ccc34)Cc3cccs3)n2)CC1`, the growth with SR leukemia was -34% (active); in the assay with RPMI-8226 leukemia, -33.6% (active); with OVCAR-8 ovarian it was 15.7%; in the assay on OVCAR-5 ovarian, 69.8%; in the assay with OVCAR-4 ovarian, 30.4%; in the assay on SK-OV-3 ovarian, 65.5%. Besides, the growth was 10.3% in the assay with IGROV1 ovarian, -2.11% (active) in the assay with OVCAR-3 ovarian, -22.4% (active) in the assay on HS 578T breast and 28.5% in the assay with NCI/ADR-RES ovarian.
As for `COC[C@@H](C)n1c(C2CCOCC2)nc2c1C1C=C(OC)C(c3c(C)noc3C)=CC1N=C2` (stereo not given in full), the growth with SR leukemia was 31.1%; in the assay on RPMI-8226 leukemia, 10.4%; with OVCAR-8 ovarian, 57.1%; in the assay with OVCAR-5 ovarian, 70.3%; in the assay on OVCAR-4 ovarian it was 42.8%; with SK-OV-3 ovarian, 39.6%. The growth was 39.4% in the assay on IGROV1 ovarian, 28.9% in the assay with OVCAR-3 ovarian, 35% with HS 578T breast and 43.4% in the assay on NCI/ADR-RES ovarian.
With `CC(=O)CC1CCCC1c1ccc2ccccc2c1` (stereo not given), the growth in the assay with SR leukemia was 104%; with RPMI-8226 leukemia it was 103%; in the assay on OVCAR-8 ovarian it was 100%; with OVCAR-5 ovarian, 97.2%; with OVCAR-4 ovarian it was 112%; with SK-OV-3 ovarian, 101%. Besides, the growth in the assay on IGROV1 ovarian is 101%; in the assay on OVCAR-3 ovarian it was 105%; in the assay with HS 578T breast it was 100%; in the assay with NCI/ADR-RES ovarian, 102%.
